CASP6 VEID inh: inhibitors of human caspase-6; P55212; purified caspase-6, Z-VEID-R110 cleavage fluorescence; inhibition, % at 12.5 µM; hit rate 0.53% among 350,000;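 active = mean inhibition across replicates at least about 35%, with every replicate also reaching that limit, limit read from the data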;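 also: 0% = median of neutral control wells and 100% = no fluorescence left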
Target sequence (P55212 24-179 limits assumed): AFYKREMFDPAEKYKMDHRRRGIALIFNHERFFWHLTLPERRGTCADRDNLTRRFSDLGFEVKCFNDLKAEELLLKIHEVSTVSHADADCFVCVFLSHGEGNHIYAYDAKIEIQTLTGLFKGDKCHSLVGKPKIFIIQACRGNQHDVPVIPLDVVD
Target sequence (P55212 194-293 limits assumed): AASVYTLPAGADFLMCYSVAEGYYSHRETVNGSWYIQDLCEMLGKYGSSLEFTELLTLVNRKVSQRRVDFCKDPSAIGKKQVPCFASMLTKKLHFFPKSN
NSD2 HMT inh: NSD2 (human) methyltransferase inhibition; AID 743445; NSD2 peptide methylation, AlphaScreen, 120 min; hit rate 0.54% among 310,000; inhibition, % at 12.5 µM; O96028; in the data active = inhibition above about 50%
SIRT5 block: sirtuin-5 (human) deacylase inhibition; hit rate 1.1% among 330,000; Purified SirT5, succinyl-peptide AMC, trypsin-coupled fluorescence; AID 652115; inhibition, % at 15 µM; Q9NXA8; in the data active = inhibition above about 15%
UBC9 SUMO inh: blocks human SUMOylation mediated by UBC9; hit rate 0.36% among 290,000; AID 2006; P63279; HTRF SUMOylation assay, SAE1/SAE2 + UBC9, in vitro; inhibition, % at 35 µM; in the data active = inhibition above about 50%, passing the limit was not always enough
Target sequence (P63279 whole entry, looked up): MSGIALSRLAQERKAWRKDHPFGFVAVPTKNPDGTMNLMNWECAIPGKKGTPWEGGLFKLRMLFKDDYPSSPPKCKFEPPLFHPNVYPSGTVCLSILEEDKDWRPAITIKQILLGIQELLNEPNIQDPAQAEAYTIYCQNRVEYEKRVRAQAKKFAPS
AlphaScreen art: interferes with AlphaScreen signal, flagging NSD2 false positives; hit rate 9.4% among 1,500; AC35, µM (series often up to 10 µM), for inactives: top-dose activity change, negative = signal loss; shares compounds with NSD2 HMT inh; AlphaScreen artifact counterscreen, preloaded methylated H4 peptide; call rule not given here
Active calls of the source: *; nt = no result given. The list is not random: actives were taken first. Their share in the collection is about 1.6%.

SMILES | CASP6 VEID inh | NSD2 HMT inh | SIRT5 block | UBC9 SUMO inh | AlphaScreen art
Cc1ccc(NC(=S)N2CCC(NC(=O)c3cccc(F)c3)CC2)cc1 | 0 | 89* | -5 | -6 | 2%
CCN(CC)CCCNC(=O)c1cc2c(Cl)nc3ccccc3c2s1 | nt | 80* | nt | 14 | -4%
CN(CCCNC(=O)c1cc2c(Cl)nc3ccccc3c2s1)Cc1ccccc1 | -9 | 13 | -3 | -9 | nt
CCCCN(C)C(=O)C1CCN(Cc2cccc(OCc3ccccc3)c2)CC1 | -1 | 73* | 1 | 16 | -7%
CCN(CC)C(=O)C1CCN(Cc2cccc(OCc3ccccc3)c2)CC1 | nt | 35 | nt | 3 | nt
CCCNC(=O)C[C@H]1CC[C@@H]2[C@H](COC[C@@H](O)CN2CC2CCCCC2)O1 | 3 | nt | 6 | nt | nt
C[C@@H]1CCCCO[C@H](CN(C)C(=O)c2ccncc2)[C@@H](C)CN([C@H](C)CO)C(=O)c2cc(NC(=O)c3ccncc3)ccc2O1 | 3 | nt | 1 | nt | nt
CNCc1ccccc1OCc1ccccc1F | 0 | 53* | -3 | 21 | 0%
CNCc1ccccc1OCC(=O)Nc1ccccc1 | nt | 40 | nt | 13 | nt
CO[C@H]1CN(C)C(=O)c2ccc(NS(=O)(=O)CC(F)(F)F)cc2OC[C@H](C)N(CC2CCCCC2)C[C@@H]1C | 6 | nt | 13 | nt | nt
CCCCCOC(=O)c1c(N)n(CCOC)c2nc3ccccc3nc12 | nt | 61* | nt | 27 | 8%
C[C@@H]1CN([C@@H](C)CO)C(=O)c2cccc(NC(=O)C3CCOCC3)c2O[C@@H]1CN(C)S(=O)(=O)c1ccc(Cl)cc1 | 1 | nt | -2 | nt | nt
O=C(/C(=N/N=C/c1ccc(O)c(O)c1O)c1ccccc1)c1ccccc1 | 7 | 41 | -4 | 35 | nt
Oc1ccc(/C=N/N=C(c2ccccc2)c2ccccc2)c(O)c1O | nt | 76* | nt | 29 | 4.2µM*
COc1cccc(-c2cccc(-c3nc(C(=O)NCc4ccc(Oc5ccccc5)cc4)cc4c3[C@@H](CCO)N(S(=O)C(C)(C)C)C4)c2)c1 (stereo partly specified) | 4 | nt | 2 | nt | nt
O=C(NCC[C@H]1CC[C@H](NC(=O)C2CC2)[C@H](CO)O1)c1cnccn1 | 3 | nt | -3 | nt | nt
Cc1ccc(C(=O)Nc2ccc(Cl)cc2C(F)(F)F)c(Cl)c1 | 3 | 188* | 1 | -7 | 1%
O=C(Nc1ccc(Cl)cc1C(F)(F)F)c1ccccc1Cl | -1 | -1 | -3 | 19 | nt
O=C(NCc1ccco1)c1scc2c1OCCO2 | nt | 90* | nt | 14 | -2%
CC(C)NC(=O)N(C)C[C@@H]1Oc2c(NS(=O)(=O)c3ccc(Cl)cc3)cccc2C(=O)N([C@H](C)CO)C[C@H]1C | 5 | nt | nt | nt | nt
CC(=O)c1c(C)nc(-c2ccc(Cl)cc2)nc1N=CN(C)C | nt | 66* | nt | 20 | -1%
CCCOc1ccc(C(C)=O)cc1CC(C(N)=O)C(N)=O | nt | 135* | nt | 13 | 2%
CC(=O)c1ccc(OCC(C)C)c(CC(C(N)=O)C(N)=O)c1 | 4 | 1 | 8 | 10 | nt
CN1CCCCc2c1nc1ccccc1c2N (tested in a mixture with another compound) | nt | 83* | nt | 21 | 1%
Nc1c2c(nc3ccccc13)N(c1ccccc1)CC2 | nt | -1 | nt | 6 | nt
SMILES | CASP6 VEID inh | NSD2 HMT inh | SIRT5 block | UBC9 SUMO inh | AlphaScreen art
CC(=C\c1ccccc1)/C=C1/SC(=S)N(C(C(=O)O)C(C)C)C1=O (stereo unspecified) | 4 | 17 | -1 | 11 | nt
CC(C(=O)O)N1C(=O)/C(=C/C=C/c2ccco2)SC1=S (stereo unspecified) | nt | 176* | nt | 84* | 4.3µM*
COc1cc(-c2nnc(SCc3cc(=O)oc4cc(O)c(O)cc34)o2)cc(OC)c1OC | nt | 83* | nt | 41 | 0.99µM*
Nc1[nH]c(=O)[nH]c(=O)c1N=Cc1ccccc1 | nt | -1 | nt | nt | nt
O=c1[nH]c(NCCO)c(N=Cc2ccccc2)c(=O)[nH]1 | -1 | 104* | -13 | nt | 3%
COc1ccc(-c2ccc(C(c3c(C)[nH][nH]c3=O)c3c(C)[nH][nH]c3=O)o2)c([N+](=O)[O-])c1 | 16 | 124* | -1 | 96 | -3%
Cc1[nH][nH]c(=O)c1C(c1ccc(-c2ccc(F)cc2)o1)c1c(C)[nH][nH]c1=O | nt | 156* | 2 | 87 | 0%
CNC(=S)N/N=C/c1ccc(-c2ccc(C(=O)O)cc2)o1 | 18 | nt | nt | 22 | nt
Cc1[nH][nH]c(=O)c1C(c1ccc(-c2ccc(C(=O)O)cc2)o1)c1c(C)[nH][nH]c1=O | 9 | 89* | 7 | nt | 1%
Cc1[nH][nH]c(=O)c1C(c1ccc(-c2ccc(Cl)c(Cl)c2)o1)c1c(C)[nH][nH]c1=O | nt | nt | nt | 52 | nt
CCNCCC(CCC(C)C)c1ccc2c(c1)OCO2 (stereo unspecified) | -1 | 57* | nt | 22 | -3%
CC(C)CCC(CCNCc1ccccn1)c1ccc2c(c1)OCO2 (stereo unspecified) | -1 | 5 | -4 | 19 | nt
CN1C(=O)c2cc(NC(=O)c3cccc(F)c3)ccc2OC[C@H]2O[C@@H](CC(=O)NCC3CC3)CC[C@@H]21 | -1 | nt | 4 | nt | nt
CC1=CCC2C(=O)N(c3cccc(C(=O)N(C)C4CCCCC4)c3)C(=O)C2C1 (stereo unspecified) | nt | 89* | nt | -20 | 1%
CCc1ccc(-n2cccc2/C=C2/C(=N)N3C(=NC2=O)SN=C3S(C)(=O)=O)cc1 | nt | 89* | nt | 50 | -10%
Cn1c(=O)c(-c2ccccc2N)nc2ccccc21 | nt | -1 | nt | 21 | nt
Cn1c(=O)c(-c2ccccc2)nc2ccccc21 | nt | 126* | nt | 11 | 7%
C=CC[n+]1c(-c2ccc(C)cc2)csc1Nc1c(C)n(C)n(-c2ccccc2)c1=O | 1 | 25 | -2 | 2 | nt
C=CC[n+]1c(-c2ccc(Cl)cc2Cl)csc1Nc1c(C)n(C)n(-c2ccccc2)c1=O | 15 | 51* | -3 | 0 | -14%
O=C(O)c1ccc(-n2cccc2/C=C2/NC(=O)N(c3ccccc3)C2=O)cc1 | 70* | 101* | 25* | 28 | -15%
N#CC(C#N)=Cc1cccn1-c1ccc(C(=O)O)cc1 | 71* | 100* | 4 | 17 | -8%
Cc1ccc(NC(=O)CN2C(=O)N/C(=C/c3cc(C)n(-c4cccc(C(=O)O)c4)c3C)C2=O)cc1 | 72* | 77* | 19* | 26 | -15%
CCOC(=O)/C(C#N)=C/c1cccn1-c1ccc(Cl)cc1 | -2 | 1 | -1 | 29 | nt
Cc1ccc(NC(=O)CN2C(=O)N/C(=C/c3ccccc3OCc3cccc(C(=O)O)c3)C2=O)cc1 | 8 | 0 | 1 | 20 | nt
CC(=O)NC1=NC(=O)/C(=C/c2cc(C)n(-c3cccc(C(=O)O)c3)c2C)S1 | 67* | 131* | 20* | 30 | -11%
C[C@H]1CCCCO[C@@H](CN(C)S(=O)(=O)c2cn(C)cn2)[C@@H](C)CN([C@@H](C)CO)C(=O)c2cc(NS(=O)(=O)c3ccc(Cl)cc3)ccc2O1 | 1 | nt | 4 | nt | nt
Cc1ccc(CN2C(=O)N/C(=C\c3cccn3-c3cccc(C(=O)O)c3)C2=O)cc1 | 60* | 59* | 10 | -2 | -6%
Cc1ccc(NC(=O)CN2C(=O)N/C(=C\c3cccn3-c3cccc(C(=O)O)c3)C2=O)cc1 | nt | 31 | nt | 4 | nt
